# Measured values: PubChem BioAssay AID1456 (Vanderbilt High Throughput Screening Facility, 2008)
# Among all 190,000 compounds or so, about 4,100 (2.2%) were called active. This is one part of a sample in which actives are shown more often than they occur.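 How the source made its calls: active means thallium flux slope and its plate-corrected score both differing from the plate sample mean at a set confidence after two filtering rounds, in either direction; inactive means the rest.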
# Biological target: Solute carrier family 12 member 5 (Homo sapiens) (UniProt Q9H2X9)
# Test: KCC2 cotransporter modulators, thallium flux, primary screen, cell-based, HEK293 KCC2, FluoZin-2 fluorescence, MLSMR (AID 1456);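 further: slope of fluorescence scaled to starting intensity during 10 to 20 s after thallium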
# Conditions: KCC2 cells, thallium flux FluoZin-2 fluorescence; at 10 µM
# Sequence of Solute carrier family 12 member 5 (Homo sapiens) (Q9H2X9 whole entry, looked up): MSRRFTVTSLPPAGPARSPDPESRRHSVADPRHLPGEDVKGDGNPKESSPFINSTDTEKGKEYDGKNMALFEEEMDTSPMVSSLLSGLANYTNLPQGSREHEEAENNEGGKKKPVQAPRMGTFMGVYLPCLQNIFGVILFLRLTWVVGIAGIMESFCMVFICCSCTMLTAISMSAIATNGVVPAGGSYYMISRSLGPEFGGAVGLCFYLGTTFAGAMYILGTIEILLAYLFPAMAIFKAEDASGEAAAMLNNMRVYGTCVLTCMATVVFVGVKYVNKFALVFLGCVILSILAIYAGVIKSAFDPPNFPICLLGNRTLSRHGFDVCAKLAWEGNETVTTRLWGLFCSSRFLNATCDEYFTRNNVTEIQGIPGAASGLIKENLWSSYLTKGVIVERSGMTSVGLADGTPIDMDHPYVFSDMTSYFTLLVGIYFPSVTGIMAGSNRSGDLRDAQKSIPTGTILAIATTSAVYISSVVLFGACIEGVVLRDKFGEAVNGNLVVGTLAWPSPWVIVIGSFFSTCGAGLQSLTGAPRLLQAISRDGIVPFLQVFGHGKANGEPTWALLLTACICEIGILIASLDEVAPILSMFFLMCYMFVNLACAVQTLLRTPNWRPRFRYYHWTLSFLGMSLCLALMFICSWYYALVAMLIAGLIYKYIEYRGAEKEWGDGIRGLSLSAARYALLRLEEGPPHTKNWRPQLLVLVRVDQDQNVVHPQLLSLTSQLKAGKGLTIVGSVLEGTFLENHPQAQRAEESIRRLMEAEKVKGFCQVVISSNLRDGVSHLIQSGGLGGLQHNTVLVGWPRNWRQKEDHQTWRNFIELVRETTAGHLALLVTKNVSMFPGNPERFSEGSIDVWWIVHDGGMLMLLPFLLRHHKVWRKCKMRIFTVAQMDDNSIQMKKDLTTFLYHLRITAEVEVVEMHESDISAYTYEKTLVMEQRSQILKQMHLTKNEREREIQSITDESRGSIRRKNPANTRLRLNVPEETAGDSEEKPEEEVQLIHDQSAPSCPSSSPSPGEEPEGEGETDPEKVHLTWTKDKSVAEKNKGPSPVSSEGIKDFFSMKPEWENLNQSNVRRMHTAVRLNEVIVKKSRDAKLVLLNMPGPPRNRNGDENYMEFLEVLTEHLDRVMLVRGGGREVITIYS
row,SMILES,B-score of Tl+ flux slope (higher = more flux/activation; lower = inhibition)
1,O=C(c1ccncc1)N1CCN(c2ccc3ccccc3n2)CC1,-0.588 (inactive)
2,Cc1ccc(/C=N/NC(=O)CNC(=O)COc2ccccc2)o1,1.42 (inactive)
3,O=C1CCCCC1C(=O)c1ccccc1 (stereo not given),0.304 (inactive)
4,O=C(CNCc1cccs1)Nc1cc(S(=O)(=O)N2CCCC2)ccc1Cl,-3.68 (active)
5,CCC1(C)Cc2c(sc3nc(SC)[nH]c(=O)c23)CO1 (stereo not given),0.823 (inactive)
6,COc1ccc(C(=O)Nc2cccc(S(C)(=O)=O)c2)cc1,-0.0335 (inactive)
7,C(=N/Nc1cc(N2CCOCC2)nc(N2CCOCC2)n1)/c1ccccc1,-0.154 (inactive)
8,CCC(C)Cn1c(O)cc2nn(-c3nc4ccccc4s3)c(=O)c-2c1C (stereo not given),5.85 (active)
9,COc1ccccc1OCc1nc2ccccc2s1,-1.36 (inactive)
10,O=C(Cn1cnc2c(nnn2Cc2ccc(F)cc2)c1=O)NCc1ccc2c(c1)OCO2,-2.61 (active)
11,COc1ccc(CCNC(=O)CSc2nc3[nH]ncc3c(=O)n2-c2cccc(C(F)(F)F)c2)cc1OC,1.1 (inactive)
12,O=S(=O)(NCc1ccco1)c1cnc(Cl)c(Cl)c1,-2.3 (inactive)
13,CCCOC(=O)CC1C(=O)NCCN1Cc1ccc(F)cc1 (stereo not given),-4.12 (active)
14,Cc1ccc(C(=O)NC(=S)Nc2ccccc2C)cc1,26.9 (active)
15,O=C1c2ccccc2NC(c2ccc(-c3cccc(Cl)c3)o2)N1O (stereo not given),35 (active)
16,C/C(=N\NC(=O)c1cccnc1)c1ccc(-n2ccnc2)cc1,0.898 (inactive)
17,CCN(CC)CCn1c(=S)[nH]c2ncccc2c1=O,0.847 (inactive)
18,O=C(NCc1ccccc1)c1ccc(S(=O)(=O)Nc2cccc(C(F)(F)F)c2)cc1,-1.11 (inactive)
19,Cc1ccccc1N/N=C/c1ccc(N2CCOCC2)cc1,3.06 (active)
20,Cc1ccc(/C=N/NC(=S)Nc2cccc(S(=O)(=O)N(C)C)c2)o1,11.8 (active)
21,CCCc1nc2c(c(=O)c3ccccc3n2C)c(=O)n1-c1cc(C)cc(C)c1,-2.43 (inactive)
22,O=[N+]([O-])c1ccc2c(c1)C(O)n1nc(-c3ccccc3)nc1S2 (stereo not given),0.824 (inactive)
23,CSc1nc2sc3c(c2c(=O)[nH]1)CCc1ccccc1-3,0.526 (inactive)
24,CCOC(=O)N/N=C1\CC(C)S(=O)(=O)c2ccc(Cl)cc21 (stereo not given),-0.00493 (inactive)
25,CC[C@@H](C)[C@@H](C(=O)N1CCN(C(=O)OC(C)(C)C)CC1)n1cc(CCC(=O)O)nn1,3.74 (active)

row,SMILES,B-score of Tl+ flux slope (higher = more flux/activation; lower = inhibition)
1,COc1ccc2cc(CCl)c(Cl)nc2c1,0.0416 (inactive)
2,CCOC(=O)C1=C(C)NC(=O)N(C(C)=O)C1c1ccc(Cl)cc1 (stereo not given),-1.98 (inactive)
3,CCOc1ccc(-c2n[nH]c(=S)n2/N=C/c2cc3c(cc2[N+](=O)[O-])OCO3)cc1,0.939 (inactive)
4,O=C(COC(=O)c1cc([N+](=O)[O-])ccc1NCc1ccccc1)NC1CCCCC1,-3.78 (active)
5,CCCCn1c(=S)[nH]c2ncccc2c1=O,49.5 (active)
6,C#CCNC(=O)C1=C[C@@H](c2ccccc2)[C@H](CCCO)[C@@H](OCC)O1,0.698 (inactive)
7,O=C(NN1C(=O)C2CCCCC2C1=O)c1ccco1 (stereo not given),-1.74 (inactive)
8,COc1ccc(N2C(=O)CNC2=S)cc1,0.069 (inactive)
9,O=[N+]([O-])/C=C1\CCCCCN1,0.62 (inactive)
10,O=C(Nc1nnc(-c2ccccc2)o1)c1cc(-c2cccs2)nc2ccccc12,99.4 (active)
11,Cc1cc(OCCCCOc2ccc(C#N)cc2)ccc1[N+](=O)[O-],2.16 (inactive)
12,N#Cc1c(NCCO)ccc([N+](=O)[O-])c1NCCO,-0.904 (inactive)
13,COc1ccccc1/C=C/C=N/n1c(-c2ccc(Cl)cc2Cl)n[nH]c1=S,11.5 (active)
14,COc1ccc(NC(=S)Nc2ccccc2Cl)cn1,0.811 (inactive)
15,NCCCCCC(=O)N/N=C/c1ccc2nccnc2c1,1.4 (inactive)
16,CC(=O)Nc1ccc(OCC(=O)NCc2ccc(C)cc2)cc1,-0.00613 (inactive)
17,Cc1cccc(N(C)C(=O)c2cc3c(=O)[nH]c4ccc(C)cc4c3s2)c1,0.185 (inactive)
18,COc1ccc(/C=N/NS(=O)(=O)c2ccc(NC(C)=O)cc2)cc1,0.538 (inactive)
19,COc1ccc(N2C(=O)CC(Nc3ccc(F)cc3)C2=O)c([N+](=O)[O-])c1 (stereo not given),-1.31 (inactive)
20,CCOC(=O)C(C)n1cnc2sc(C)c(C)c2c1=O (stereo not given),0.498 (inactive)
21,CC(=O)N1N=C(c2ccncc2)OC1(Cc1ccccc1)Cc1ccccc1,-0.683 (inactive)
22,COc1cc(SC#N)ccc1N=Cc1c(C)[nH]n(-c2ccc(C)cc2)c1=O,0.0406 (inactive)
23,COC(=O)C1=C(C)N=C2SC(C)C(=O)N2C1/C=C/c1ccccc1 (stereo not given),0.122 (inactive)
24,CCOC(=O)c1cc(C#N)c(N2CCCCC2)nc1-c1ccccc1,0.496 (inactive)
25,Cc1cccc(OCC(=O)Nc2ccccc2F)c1,0.917 (inactive)

row,SMILES,B-score of Tl+ flux slope (higher = more flux/activation; lower = inhibition)
1,O=C(Nc1ccccc1)N1CCN(Cc2ccccc2)CC1,-0.481 (inactive)
2,NC(=O)NC(=O)CSc1nc2cc([N+](=O)[O-])ccc2n1-c1cccc(C(F)(F)F)c1,6.95 (active)
3,COc1ccc(S(=O)(=O)Nc2ccc(O)c(Sc3nc4ccccc4s3)c2)cc1,-1.09 (inactive)
4,Cc1cccc(NC(=O)Nc2nnc(-c3ccccc3)o2)c1,2.01 (inactive)
5,COc1cccc(-n2c(=S)[nH]c3c(oc4ccccc43)c2=O)c1,-2.03 (inactive)
6,CC1CCCC(C)N1CCCNC(=O)c1cc2c(=O)n(C)c3ccccc3c2n1C (stereo not given),-1.27 (inactive)
7,Cc1ccc(OCC(=O)N2CCN(C(=O)c3cccnc3)CC2)cc1,2.71 (active)
8,CCc1ccccc1NC(=O)CSc1nnc(CCNC(=O)OC(C)(C)C)o1,-1.55 (inactive)
9,O=C(O)C(NS(=O)(=O)c1cccc2nsnc12)c1ccccc1 (stereo not given),0.0778 (inactive)
10,Cc1ccc(Cn2c(SCC(=O)N/N=C/c3ccccc3OCC(=O)O)nc3ccccc32)cc1,1.95 (inactive)
11,CCOC(=O)c1ccc(NC(=O)CSc2ncccn2)cc1,1.85 (inactive)
12,O=C(CNCc1ccco1)Nc1cc(S(=O)(=O)N2CCOCC2)ccc1N1CCCC1,-0.873 (inactive)
13,CCOC(=O)CSc1nnc(CNc2nc(-c3ccccc3)cs2)n1C,-1.31 (inactive)
14,NNC(=O)c1ccc(COCC(F)(F)C(F)F)cc1,0.0302 (inactive)
15,Cc1cc(=O)[nH]c(SCC(=O)Nc2ccc(Br)cc2)n1,1.17 (inactive)
16,Nc1nc(Sc2ncccc2[N+](=O)[O-])n[nH]1,-0.977 (inactive)
17,COC(=O)/C=C(\Oc1ccccc1)C1(O)CCCCC1,0.292 (inactive)
18,COc1ccc(OCc2cccc(C(=O)N3CCCC3)c2)cc1,0.115 (inactive)
19,CCc1nnc(NC(=O)CSc2nc3c(c(=O)n2-c2ccccc2OC)SCC3)s1,-2.34 (inactive)
20,COC(=O)c1c(C)oc(C)c1S(=O)(=O)NCc1ccc(Cl)cc1,-0.208 (inactive)
21,COC(=O)CNc1nc(Cl)nc(N2CCC(C)CC2)n1,0.436 (inactive)
22,COC(=O)c1ccc(S(=O)(=O)NCc2ccccc2)n1C,-0.343 (inactive)
23,CCOc1c(Nc2cccc(Cl)c2)c(=O)c1=O,-0.192 (inactive)
24,O=C(Nc1nnc(C2CC2)s1)C1=NN(C2CCS(=O)(=O)C2)C(=O)CC1 (stereo not given),0.0275 (inactive)
25,COc1ccc(-c2onc(C)c2-c2ccc3c(c2)OCCO3)c(O)c1,0.0687 (inactive)

row,SMILES,B-score of Tl+ flux slope (higher = more flux/activation; lower = inhibition)
1,COC(=O)c1cccc(NS(C)(=O)=O)c1,0.136 (inactive)
2,O=C(/C=C/Nc1ccc(S(=O)(=O)Nc2cnc3ccccc3n2)cc1)c1cccnc1,-0.253 (inactive)
3,O=C(Nc1nnc(-c2ccc(Cl)cc2)o1)c1ccccc1Br,35.2 (active)
4,COC(=O)c1sccc1NC(=O)c1csc2c1CCCC2,-0.108 (inactive)
5,O=C(c1cc(-c2cccc(O)c2)on1)N1CCc2ccccc2C1,-2.87 (inactive)
6,O=C(O)CSCc1nc2ccccc2s1,0.175 (inactive)
7,O=C(O)c1ccccc1OCc1ccccc1Cl,0.00686 (inactive)
8,O=C(N/N=C/c1coc2ccccc2c1=O)c1cc2ccccc2o1,5.52 (active)
9,CCC(=O)NC(=Nc1nc2ccccc2s1)NC(=O)CC,41 (active)
10,O=C(/C=C/c1c(Cl)cccc1Cl)NCc1ccccc1,0.452 (inactive)
11,COc1ccc(NC(=O)C2=C(C)NC(=O)NC2c2ccccc2[N+](=O)[O-])cc1 (stereo not given),-1.15 (inactive)
12,COc1cc(/C=N/n2c(C)n[nH]c2=S)ccc1OCc1ccccc1,0.899 (inactive)
13,CCn1c(O)c(N=NC(=O)c2cccc(S(=O)(=O)N3CCCCC3)c2)c2ccccc21,-0.0952 (inactive)
14,O=C(Nc1ccc(-c2nnc(-c3ccccc3)o2)cc1)c1ccc(Br)o1,1.83 (inactive)
15,CCc1nc2sc3c(Cl)ncnc3c2c2c1CCCC2,1.2 (inactive)
16,CC1=C(C(N)=O)C(c2ccc3c(c2)OCO3)n2nc(-c3cccc(C)c3)nc2N1 (stereo not given),-0.546 (inactive)
17,O=C(CCl)N(Cc1cccc([N+](=O)[O-])c1)c1cccc(Cl)c1,-0.452 (inactive)
18,CC(C)Cc1nc(Cl)c(C#N)c2c1CCC2,-0.778 (inactive)
19,O=C(Nc1ccc(S(=O)(=O)N2CCOCC2)cc1)c1ccc2ncsc2c1,0.51 (inactive)
20,Cc1c(NC(=O)CSc2cccc3cccnc23)c(=O)n(-c2ccccc2)n1C,4.92 (active)
21,COC(=O)c1sc(NC(=O)c2ccc(OC)cc2OC)nc1C,-0.264 (inactive)
22,COc1ccc(CNC(=O)C(Cc2ccccc2)n2cccc2)cc1 (stereo not given),-2.15 (inactive)
23,O=C(Nc1nnc(CCN2CCCCC2)s1)c1cccc(Cl)c1,0.116 (inactive)
24,FC(F)(F)Oc1ccc(NC(=S)NCc2ccccc2)cc1,0.0182 (inactive)
25,Cc1onc(-c2ccc(Cl)cc2)c1-c1ccnn1S(=O)(=O)c1ccc(Cl)cc1,0.0713 (inactive)
